From PubChem BioAssay AID2315 (National Center for Advancing Translational Sciences (NCATS), 2010)
In all, about 290,000 compounds went through this assay and about 27,000 (9.3%) were called active. What follows is part of a selection rich in actives, with near analogues and random picks from the rest. Values without a mark were called inactive. No stated cut-off is given here; in the data, active means inhibition mostly above about 28% (no sharp cut-off); inactive means mostly below about 43%.

Experiment: A qHTS for Small Molecule Inhibitors of Shiga Toxin; on inhibition: 0% is about no effect
Conditions: Vero cells, Shiga toxin protein synthesis inhibition reporter; at 38.7 µM, stronger effect = higher value

SMILES	inhibition
Cc1cccc(N2C(=O)SC(SC(=Nc3ccccc3)Nc3ccccc3)C2=O)c1 (configuration not stated)	83.9% (active)
Cc1ccc(NC(=S)N2CCCC(c3ccccc3)=N2)cc1	-2.73%
O=C(CC1NCCc2ccccc21)Nc1cccc(Cl)c1 (configuration not stated)	51.4% (active)
COc1ccc(NC(=O)C2C3CCC(O3)C2C(=O)O)cc1OC (configuration not stated)	-5.78%
CCOc1ccccc1CNS(=O)(=O)c1cc(-c2cc(C)no2)ccc1C	-5.31%
N#Cc1ccc(N2Cc3ccccc3/C2=N/C(=O)Nc2ccc(Cl)cc2)cc1	24.7%
Cc1cc2nc(-c3ccc(NC(=O)c4cccnc4)cc3)oc2cc1C	101% (active)
CN1CCN(C(=O)/C(=C\c2ccc3c(c2)OCO3)NC(=O)c2cccs2)CC1	-3.92%
O=C(Nc1ccc(OCC(=O)N2CCOCC2)cc1)c1cc(F)c(F)cc1Cl	24.7%
COc1ccccc1S(=O)(=O)c1c(C)cc(C)[nH]c1=O	-2.84%
O=C1/C(=C/c2cccs2)CCc2ccccc21	85.4% (active)
Cc1ccsc1C(=O)N[C@@H](C)c1nnc2ccccn12	-1.3%
COc1ccc(NC(=O)CN2C(=O)COc3ccc(S(=O)(=O)N4CCOCC4)cc32)c(OC)c1	-2.93%
COc1ccc(/C(C)=N/N2CCOCC2)c(O)c1	47.1% (active)
CC(C)n1cnc2c(Nc3cccc(Cl)c3)nc(N(CCO)CCCO)nc21	-2.33%
O=C(Nc1ccc(F)cc1)C1CCCN(S(=O)(=O)c2ccc(-n3cnnn3)cc2)C1 (configuration not stated)	-10.1%
Cc1ccc(S(=O)(=O)c2c[nH]c3ccc(C)cc3c2=O)cc1	-5.73%
CCOc1ccc(NC(=S)N2CCC(NC(=O)c3ccccc3)CC2)cc1	-10.8%
C=CCn1c(SCC(=O)NCC2CCCO2)nc2sc(C)c(C)c2c1=O (configuration not stated)	-9.53%
Cc1cccc(NC(=S)Nc2ccc(Cl)c(Cl)c2)c1	17%
CNC(=O)c1ccc2nc(NC(C)=O)sc2c1	45.1% (active)
O=C(CCc1nnc(CCCCc2ccccc2)o1)NC(c1cccnc1)C(F)(F)F (configuration not stated)	-12.1%
O=C(CN1C(=O)c2ccccc2S1(=O)=O)NC1CCCCC1	-0.163%

SMILES	inhibition
O=C(COC(=O)c1c2c(nc3ccccc13)/C(=C\c1cccs1)CCC2)Nc1ccccc1Cl	24.9%
COCCNc1nc(N)c([N+](=O)[O-])c(N2CCCCCC2)n1	6.83%
CCOc1cc(/C=C2\SC(N3CCCC(C)C3)=NC2=O)ccc1O (configuration not stated)	60.1% (active)
O=C(NCCc1ccccc1)C1CC1	8.81%
COC(=O)Cc1ccc(Oc2ncc(C(F)(F)F)cc2Cl)cc1	26.3%
CCOC(=O)CSc1nc2sc3c(c2c(=O)[nH]1)CC(C)(C)OC3	-6.92%
O=C(CNC(=O)Cc1ccccc1)N=Nc1c(O)[nH]c2ccc(Br)cc12	3.9%
CCOC(=O)c1cnc(Nc2nc3ccccc3o2)nc1CSC(=S)N1CCCCC1	36.8%
COc1cccc(CNC(=O)CCCC(=O)Nc2cccc([N+](=O)[O-])c2)c1	-12.3%
CC1CC(C)CN(C(=O)CCNC(=O)Cn2cnc3ccccc3c2=O)C1 (configuration not stated)	-11.9%
Cn1sc(NC(=O)c2ccccc2)nc1=O	33.6%
O=c1c(-c2ccccc2Cl)c[nH]n1-c1ccccc1	9.18%
Cc1ccc(NC(=O)OCc2cncs2)cc1	70.8% (active)
COc1ccc(CCN2CC(C(=O)NCCN3CCNC3=O)CCC2=O)cc1 (configuration not stated)	1.29%
COc1ccc(C(C)NC(=O)C2CCCC2)cc1 (configuration not stated)	-3.92%
COc1ccc(C(=O)Nc2ccc(CN3CCOCC3)cc2)cc1	80.4% (active)
O=C(CSc1nc2ccccc2[nH]1)c1cccs1	119% (active)
Cc1cc(OC(C)C(=O)Nc2ccc(S(=O)(=O)Nc3onc(C)c3C)cc2)cc(C)c1Cl (configuration not stated)	-8.09%
O=C(O)CS/C(=C\c1ccc(F)cc1)c1nc2ccccc2s1	121% (active)
COc1ccc(S(=O)(=O)NCC(=O)NC2CC2)cc1OC	-5.35%
CCc1ccc(CNC(=O)C2CCN(c3nnc(C)c4c(C)n(-c5ccc(C)cc5)nc34)CC2)cc1	-5.47%
CS(=O)(=O)N(Cc1ccccc1)c1ccc(C(=O)NN=C2CCCCCC2)cc1	0.281%
CC/C(C)=N/Nc1nc2sc3c(c2c(=O)[nH]1)CC(C)(C)OC3	42.5% (active)

SMILES	inhibition
O=C(Nc1ccc(Br)cn1)c1ccc([N+](=O)[O-])cc1Cl	119% (active)
COc1ccc(N2CCN(C(=O)CSc3nnc4ncccn34)CC2)cc1	-8.3%
Cc1ccc(S(=O)(=O)N2CCN(C(=O)CSc3cc(C)ccc3C)CC2)c(C)c1	-13%
CC/C(=N\NC(=O)c1ccccc1O)c1c(O)n(Cc2ccccc2)c(=O)[nH]c1=O	58.6% (active)
CCOC(=O)N1CCN(C(=O)c2cn(C)c3ccc(S(=O)(=O)N(CC)CC)cc3c2=O)CC1	2.57%
O=C(/C=C/c1ccc([N+](=O)[O-])cc1)NCCSCc1ccco1	-2.44%
CC(C)=C1SC(N2CCN(c3cccc(C)c3)CC2)=NC1=O	-21.2%
Cc1ccc(NC(=O)/C(=C\c2ccccc2)NC(=O)c2ccco2)cc1	15.6%
Cc1ccc2occ(/C=N/NC(=O)c3ccccc3C)c(=O)c2c1	9.81%
CCOc1ccc(S(=O)(=O)NCc2ccc3c(c2)OCO3)cc1C	-11.3%
CCOc1cccc(C(=O)Nc2cnn(Cc3ccccc3)c2)c1	17.4%
O=C(NCCCc1ccccc1)C(=O)c1c[nH]c2ccccc12	34.9%
COc1cc(/C=N\Nc2nc(-c3cccs3)c(NC(C)=O)s2)ccc1O	34%
Cc1ccc(NC(=O)CN(C)CC(=O)Nc2cccc(F)c2)cc1[N+](=O)[O-]	14.5%
COc1ccc(S(=O)(=O)N2CCOCC2)cc1C(=O)NC1CCCCC1	-17%
NC(=O)COC(=O)c1ccc2c(c1)C(=O)N(Cc1ccco1)C2=O	-6.38%
Cc1ccc(-c2noc(CSc3nnc(-c4ccccc4)n3C)n2)cc1	-2.98%
CCc1ccc(OCC(=O)OC(C)C(=O)NC2CC2)cc1 (configuration not stated)	-3.01%
O=C(CCOc1ccccc1)NCc1ccccc1	-3.66%
CCn1cc(CN2CCC(C(=O)Nc3cccc(-c4cccc(Cl)c4)c3)CC2)cn1	-25.7%
COc1cccc2cc(C(=O)NCc3ccc(C)cc3)c(=N)oc12	15.9%
O=C(Cn1nc(C(F)(F)F)c2c1CCC2)NCc1ccc(F)cc1	-2.3%
O=C(CN1C(=O)c2ccccc2C1=O)NCc1ccc(C(=O)O)cc1	5.13%

SMILES	inhibition
O=c1ccc2cc(S(=O)(=O)NCCCc3ccccc3)ccc2[nH]1	3.55%
c1cncc(-c2nnc3n2C2(CCCCC2)Cc2ccccc2-3)c1	-14.6%
COC(=O)c1ccc(OC(=O)c2cnccn2)cc1	-3.05%
CN(Cc1cccnc1)C(=O)c1cc(COc2ccc3ncccc3c2)on1	21.5%
COc1cccc(CC(=O)Nc2nc(-c3ccc(OC)c(OC)c3)cs2)c1	17.3%
CCc1ccc(Nc2nnc(SCC(=O)c3ccc4c(c3)NC(=O)CO4)s2)cc1	32.3%
O=C(c1cc(-c2ccc(F)cc2)on1)N1CCN(c2ccc(F)cc2)CC1	-1.74%
COC(=O)C(C)n1cnc2c(nnn2-c2cccc(Cl)c2)c1=O (configuration not stated)	26%
O=C(CCN1CCN(C/C=C/c2ccccc2)CC1)Nc1ccccc1Cl	2.18%
COc1ccc(C2NC(=O)C(=O)/C2=C(\O)c2ccc(Cl)cc2)cc1OC (configuration not stated)	-18%
Cc1cccc(-n2cnc(C(=O)Nc3cccnc3)c2)n1	101% (active)
CN(C(=O)CC1C(=O)NCCN1Cc1ccc2ccccc2c1)C1CCOCC1 (configuration not stated)	-0.828%
CN(C(=O)c1cccc([N+](=O)[O-])c1)c1ccccc1C(=O)NCc1ccccc1	-10.6%
O=C(O)c1cccc(N2C(=O)Nc3ccccc3N2O)c1	11.8%
Cc1ccc(-c2nnc(SC(C)C#N)n2N)cc1 (configuration not stated)	12.2%
COC(=O)c1cc(NS(=O)(=O)c2ccc3c(c2)c(=O)n(C)c(=O)n3C)cc(C(=O)OC)c1	-1.69%
CC(=O)c1ccc(N2CCN(S(=O)(=O)c3c(C)[nH]c(=O)[nH]c3=O)CC2)cc1	16.6%
O=C(CCC(=O)OCc1ccc(Cl)cc1)Nc1ccccc1	-15.7%
O=C(Nc1cccc([N+](=O)[O-])c1)c1ccc2c(c1)OCO2	58.7% (active)
Cc1cc(C)c2c(=O)[nH]c(SCC(=O)Nc3ccc(Br)cc3)nc2n1	3.52%
COc1ccc2c3c(c(=O)oc2c1)C1O[C@](CCCCN2C(=O)c4ccccc4C2=O)(Cc2c1ccc1ccccc21)O3	inactive
C=CCn1c(=O)c(C(=O)Nc2ncccc2O)c(O)c2ccccc21	4.1%
Oc1ccc(Br)cc1/C=N/Nc1ccccn1	66.3% (active)
